Data reported in PubChem BioAssay (EPA / NIEHS).
Results filed as inconclusive are left out. Activity calls are given as the source filed them. The calls were made as follows, unless noted: active = hit-call score of the fitted dose curve at least 0.9, where 1 is the maximum; inconclusive = response in the unintended direction; inactive = score below 0.9.

Legend:
[1] = target: human Ephrin type-A Receptor 1 (EphA1), EPHA1 (gene 2041) (UniProt P21709); assay: NVS_ENZ_hEphA1: NovaScreen (NVS) Enzymatic Assay for human Ephrin type-A Receptor 1 (EphA1) (AID 2283158);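 also: activity is signal loss versus DMSO meaning EphA1 kinase inhibition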
human Ephrin type-A Receptor 1 (EphA1), EPHA1 (gene 2041), sequence (P21709 whole entry, looked up): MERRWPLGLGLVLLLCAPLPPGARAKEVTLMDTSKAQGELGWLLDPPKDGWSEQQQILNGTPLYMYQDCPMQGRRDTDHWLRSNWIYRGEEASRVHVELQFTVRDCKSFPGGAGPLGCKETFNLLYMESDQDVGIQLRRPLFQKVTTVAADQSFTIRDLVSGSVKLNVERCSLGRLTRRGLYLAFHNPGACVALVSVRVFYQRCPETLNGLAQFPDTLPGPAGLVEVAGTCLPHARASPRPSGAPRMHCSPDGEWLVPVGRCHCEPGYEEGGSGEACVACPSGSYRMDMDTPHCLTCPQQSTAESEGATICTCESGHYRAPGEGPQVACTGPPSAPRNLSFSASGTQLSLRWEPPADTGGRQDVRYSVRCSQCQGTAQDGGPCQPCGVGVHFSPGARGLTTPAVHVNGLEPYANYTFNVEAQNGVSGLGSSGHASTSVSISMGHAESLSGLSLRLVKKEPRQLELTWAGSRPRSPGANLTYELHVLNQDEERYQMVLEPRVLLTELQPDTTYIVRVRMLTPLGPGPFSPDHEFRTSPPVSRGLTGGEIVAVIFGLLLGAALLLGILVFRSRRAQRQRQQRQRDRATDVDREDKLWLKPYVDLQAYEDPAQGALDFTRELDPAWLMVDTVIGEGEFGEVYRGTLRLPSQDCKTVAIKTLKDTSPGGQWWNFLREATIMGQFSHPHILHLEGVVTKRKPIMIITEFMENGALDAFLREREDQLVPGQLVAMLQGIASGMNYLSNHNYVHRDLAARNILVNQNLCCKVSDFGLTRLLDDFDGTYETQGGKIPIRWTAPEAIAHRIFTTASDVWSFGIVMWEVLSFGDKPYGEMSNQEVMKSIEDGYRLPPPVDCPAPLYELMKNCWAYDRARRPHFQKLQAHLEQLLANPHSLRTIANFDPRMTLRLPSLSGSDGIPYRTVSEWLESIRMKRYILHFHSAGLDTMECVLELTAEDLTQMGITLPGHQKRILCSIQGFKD
How it was run: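 Cell-free enzymatic assay with recombinant EphA1 and fluorescent substrate; product separated by electrophoretic mobility shift, fluorescence intensity read 1 hour after dosing. Loss of signal versus DMSO baseline; primary duplicate screen at 25 uM, actives followed to 50 uM top concentration.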

[2] = read-out: Vascular cell adhesion molecule 1 (VCAM1), VCAM1 (gene 7412); assay: BSK_MyoF_VCAM1: BioMAP Diversity Plus: MyoF Assay for Vascular cell adhesion molecule 1 (VCAM1) Biomarker Activity (AID 2284231; active = hit-call score of the fitted dose curve at least 0.9, where 1 is the maximum; inactive = score below 0.9); conditions: primary human lung fibroblasts
How it was run: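 Primary human lung fibroblasts were dosed with test chemical for 24 h, then cell-surface VCAM-1 was measured by ELISA. Activity was fitted in the positive direction against DMSO as negative control and baseline.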

[3] = read-out: Plasminogen activator inhibitor-1 (PAI1), SERPINE1 (gene 5054); assay: BSK_MyoF_PAI1: BioMAP Diversity Plus: MyoF Assay for Plasminogen activator inhibitor-1 (PAI1) Biomarker Activity (AID 2284256; active = hit-call score of the fitted dose curve at least 0.9, where 1 is the maximum; inactive = score below 0.9;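 as to outcome: PAI-1 protein level measured by ELISA in fibroblast cultures; PAI-1 read 24 h after compound addition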); conditions: primary human lung fibroblasts
How it was run: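 ELISA read-out of PAI-1 from primary human lung fibroblast cultures 24 h after dosing; gain-of-signal fit versus DMSO control.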

[4] = BSK_MyoF_SRB: Viability Assessment in the BioMAP Diversity Plus: MyoF Assay (AID 2284267; active = hit-call score of the fitted dose curve at least 0.9, where 1 is the maximum; inactive = score below 0.9;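 also: total protein by SRB absorbance in parallel cultures as cytotoxicity measure; cells assessed 24 h after compound addition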); conditions: primary human lung fibroblasts
How it was run: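 In this viability endpoint, fibroblasts from human lung are treated for 24 h, TCA-fixed, SRB-stained (0.1%) and read at 560 nm. Gain of signal relative to DMSO defines activity.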

[5] = read-out: Matrix Metallopeptidase 1 (MMP1), MMP1 (gene 4312); assay: BSK_MyoF_MMP1: BioMAP Diversity Plus: MyoF Assay for Matrix Metallopeptidase 1 (MMP1) Biomarker Activity (AID 2284268; active = hit-call score of the fitted dose curve at least 0.9, where 1 is the maximum; inactive = score below 0.9); conditions: primary human lung fibroblasts
How it was run: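 ELISA readout of MMP1 in primary human lung fibroblast cultures, 24 h post-dosing. Gain of signal versus DMSO vehicle control defines activity. Parallel SRB staining (0.1% after 10% TCA fixation, 560 nm) flags overt cytotoxicity.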

[6] = read-out: TIMP metallopeptidase inhibitor 1 (TIMP1), TIMP1 (gene 7076); assay: BSK_MyoF_TIMP1: BioMAP Diversity Plus: MyoF Assay for TIMP metallopeptidase inhibitor 1 (TIMP1) Biomarker Activity (AID 2284269; active = hit-call score of the fitted dose curve at least 0.9, where 1 is the maximum; inactive = score below 0.9); conditions: primary human lung fibroblasts
How it was run: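 TIMP-1 levels were determined by ELISA in human lung fibroblasts treated for 24 h. DMSO served as negative control and baseline for upward curve fitting.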

[7] = target: Nuclear receptor subfamily 1 group I member 3 (Homo sapiens) (UniProt Q14994); assay: ATG_CAR_TRANS: Attagene TRANS-FACTORIAL HepG2 Assay for human Constitutive Androstane Receptor (CAR) (AID 2282969); conditions: HepG2 Attagene TRANS-FACTORIAL CAR reporter;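 also: activators raise reporter mRNA above DMSO so AC50 marks induction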
How it was run: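 Steps: transient transfection of HepG2 with multiple GAL4-UAS reporter units; 24 h compound incubation; RNA isolation, RT-PCR, 6-FAM primer extension, HpaI digest; capillary electrophoresis. Gain-of-signal relative to DMSO negative control.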

[8] = target: human Retinoic Acid Receptor gamma (RARg), RARG (gene 5916) (UniProt P13631); assay: ATG_RARg_TRANS: Attagene TRANS-FACTORIAL HepG2 Assay for human Retinoic Acid Receptor gamma (RARg) (AID 2283009)
human Retinoic Acid Receptor gamma (RARg), RARG (gene 5916), sequence (P13631 whole entry, looked up, the tested form may be a part): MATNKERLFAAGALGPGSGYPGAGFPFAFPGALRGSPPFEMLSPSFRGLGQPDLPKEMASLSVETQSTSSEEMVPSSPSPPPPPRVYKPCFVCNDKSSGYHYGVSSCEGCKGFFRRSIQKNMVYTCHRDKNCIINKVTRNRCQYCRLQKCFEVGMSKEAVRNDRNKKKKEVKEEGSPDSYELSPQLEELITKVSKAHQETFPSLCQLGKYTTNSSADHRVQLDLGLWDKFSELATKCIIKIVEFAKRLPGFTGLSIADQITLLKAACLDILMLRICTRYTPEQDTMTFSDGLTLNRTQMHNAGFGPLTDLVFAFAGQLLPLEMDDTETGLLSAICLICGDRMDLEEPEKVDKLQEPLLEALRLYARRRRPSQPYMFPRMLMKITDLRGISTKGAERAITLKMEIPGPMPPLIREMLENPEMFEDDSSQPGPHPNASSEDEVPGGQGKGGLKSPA
How it was run: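 Gain-of-signal relative to DMSO is reported from fluorescent capillary electrophoresis of RT-PCR reporter products. These came from HepG2 cells expressing transfected RARg-GAL4 chimeras with UAS reporters, harvested 24 h after dosing.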

[9] = target: rat Thyrotropin Releasing Hormone Receptor (TRH), Trhr (gene 25570) (UniProt Q01717); assay: NVS_GPCR_rTRH: NovaScreen (NVS) G Protein-Coupled Receptor Assay for rat Thyrotropin Releasing Hormone Receptor (TRH) (AID 2283329);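 also: hit means lower bound tracer signal versus DMSO baseline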
rat Thyrotropin Releasing Hormone Receptor (TRH), Trhr (gene 25570), sequence (Q01717 whole entry, looked up): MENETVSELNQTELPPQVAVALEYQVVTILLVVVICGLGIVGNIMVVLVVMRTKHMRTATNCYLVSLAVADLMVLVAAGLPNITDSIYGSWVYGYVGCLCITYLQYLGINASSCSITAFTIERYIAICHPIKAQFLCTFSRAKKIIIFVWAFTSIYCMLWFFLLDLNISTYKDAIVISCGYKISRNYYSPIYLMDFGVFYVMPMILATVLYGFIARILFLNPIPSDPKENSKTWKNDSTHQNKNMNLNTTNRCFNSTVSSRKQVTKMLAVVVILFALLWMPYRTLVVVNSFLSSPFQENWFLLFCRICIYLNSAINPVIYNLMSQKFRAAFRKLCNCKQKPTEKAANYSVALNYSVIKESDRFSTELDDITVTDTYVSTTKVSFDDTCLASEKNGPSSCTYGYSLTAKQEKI
How it was run: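 Test compounds are screened at 25 uM in duplicate against radioligand binding in rat forebrain membranes, with active pairs followed up over a concentration range. Detection uses filter-based radiodetection after a 4 h exposure.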

[10] = target: Androgen receptor (Homo sapiens) (UniProt P10275); assay: ATG_AR_TRANS: Attagene TRANS-FACTORIAL HepG2 Assay for human Androgen Receptor (AR) (AID 2282973); conditions: HepG2 Attagene TRANS-FACTORIAL AR reporter transcription
Androgen receptor (Homo sapiens), sequence (P10275 whole entry, looked up, the tested form may be a part): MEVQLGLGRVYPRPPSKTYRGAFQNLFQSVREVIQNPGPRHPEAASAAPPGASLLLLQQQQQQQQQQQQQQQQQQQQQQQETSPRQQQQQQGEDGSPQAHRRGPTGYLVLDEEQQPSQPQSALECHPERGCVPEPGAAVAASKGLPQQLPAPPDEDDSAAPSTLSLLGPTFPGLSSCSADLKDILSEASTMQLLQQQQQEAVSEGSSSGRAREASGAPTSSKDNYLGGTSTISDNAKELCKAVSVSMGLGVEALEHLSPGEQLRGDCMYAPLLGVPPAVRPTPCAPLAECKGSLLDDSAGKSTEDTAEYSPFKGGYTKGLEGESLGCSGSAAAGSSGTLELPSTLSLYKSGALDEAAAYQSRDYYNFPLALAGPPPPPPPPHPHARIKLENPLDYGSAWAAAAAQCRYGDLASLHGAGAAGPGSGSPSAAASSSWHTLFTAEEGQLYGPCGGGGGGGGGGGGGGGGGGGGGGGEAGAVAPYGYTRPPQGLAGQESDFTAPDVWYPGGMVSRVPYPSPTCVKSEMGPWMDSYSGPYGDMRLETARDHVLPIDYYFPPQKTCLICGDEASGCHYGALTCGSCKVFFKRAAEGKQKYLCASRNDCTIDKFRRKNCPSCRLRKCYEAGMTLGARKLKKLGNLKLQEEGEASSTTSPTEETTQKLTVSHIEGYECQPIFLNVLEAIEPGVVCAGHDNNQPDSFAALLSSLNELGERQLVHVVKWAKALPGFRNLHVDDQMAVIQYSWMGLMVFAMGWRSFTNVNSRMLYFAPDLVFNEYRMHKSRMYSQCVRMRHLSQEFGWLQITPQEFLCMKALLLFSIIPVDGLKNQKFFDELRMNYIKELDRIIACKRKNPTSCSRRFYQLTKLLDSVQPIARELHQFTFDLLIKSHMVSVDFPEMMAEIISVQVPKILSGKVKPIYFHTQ
How it was run: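 HepG2 cells transiently transfected with multiplexed GAL4-UAS reporter units and chimeric NR-Gal4 fusion; 24 h compound exposure. Reporter mRNA measured by RT-PCR, 6-FAM labelling, HpaI digestion and capillary electrophoresis; gain-of-signal fitted relative to DMSO baseline.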

[11] = target: human Retinoic Acid Receptor beta (RARb), RARB (gene 5915) (UniProt P10826); assay: ATG_RARb_TRANS: Attagene TRANS-FACTORIAL HepG2 Assay for human Retinoic Acid Receptor beta (AID 2283004)
human Retinoic Acid Receptor beta (RARb), RARB (gene 5915), sequence (P10826 whole entry, looked up, the tested form may be a part): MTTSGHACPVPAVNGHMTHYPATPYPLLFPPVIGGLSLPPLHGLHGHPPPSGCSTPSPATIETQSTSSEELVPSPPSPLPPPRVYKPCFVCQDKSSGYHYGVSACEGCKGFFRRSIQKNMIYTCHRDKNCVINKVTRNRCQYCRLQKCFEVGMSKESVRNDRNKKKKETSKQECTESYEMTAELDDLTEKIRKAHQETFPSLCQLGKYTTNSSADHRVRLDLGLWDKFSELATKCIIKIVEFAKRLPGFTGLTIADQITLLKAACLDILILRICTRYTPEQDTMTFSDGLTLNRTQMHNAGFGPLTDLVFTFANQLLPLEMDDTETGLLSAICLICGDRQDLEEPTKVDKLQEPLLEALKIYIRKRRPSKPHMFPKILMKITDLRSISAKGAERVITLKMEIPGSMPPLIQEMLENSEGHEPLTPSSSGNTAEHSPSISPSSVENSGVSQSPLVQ
How it was run: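 HepG2 cells transiently transfected with multiplexed GAL4-UAS reporter units expressing chimeric NR–Gal4 fusions; 24 h compound exposure. Reporter mRNA quantified by RT-PCR, 6-FAM labelling, HpaI digestion and capillary electrophoresis; gain-of-signal fitted against DMSO baseline.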

[12] = target: Retinoic acid receptor alpha (Homo sapiens) (UniProt P10276); assay: ATG_RARa_TRANS: Attagene TRANS-FACTORIAL HepG2 Assay for human Retinoic Acid Receptor alpha (RARa) (AID 2283005)
Retinoic acid receptor alpha (Homo sapiens), sequence (P10276 whole entry, looked up, the tested form may be a part): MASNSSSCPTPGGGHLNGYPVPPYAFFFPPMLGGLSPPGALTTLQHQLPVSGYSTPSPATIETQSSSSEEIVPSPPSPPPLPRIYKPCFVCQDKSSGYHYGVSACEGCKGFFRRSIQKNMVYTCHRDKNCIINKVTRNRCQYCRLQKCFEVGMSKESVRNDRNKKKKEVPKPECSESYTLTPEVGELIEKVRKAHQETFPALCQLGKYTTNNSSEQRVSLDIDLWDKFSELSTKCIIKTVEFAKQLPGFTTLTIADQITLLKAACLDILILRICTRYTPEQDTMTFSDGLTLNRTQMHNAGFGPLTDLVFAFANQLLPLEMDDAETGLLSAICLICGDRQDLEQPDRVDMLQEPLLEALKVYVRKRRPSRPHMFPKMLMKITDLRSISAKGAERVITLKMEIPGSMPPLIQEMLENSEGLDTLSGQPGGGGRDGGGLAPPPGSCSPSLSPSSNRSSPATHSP
How it was run: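 HepG2 cells transiently transfected with multiple reporter units expressing chimeric RARα-GAL4 fusion, with GAL4-UAS-driven reporters. After 24 h compound exposure, reporter mRNA induction quantified by RT-PCR and capillary electrophoresis with fluorescent labeling; gain-of-signal fitted relative to DMSO control.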

[13] = target: human Peripheral-type Benzodiazepine Receptor (PBR), TSPO (gene 706) (UniProt P30536); assay: NVS_MP_hPBR: NovaScreen (NVS) Membrane Protein Assay for human Peripheral-type Benzodiazepine Receptor (PBR) (AID 2283331);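 also: hits reduce radioligand binding relative to DMSO baseline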
human Peripheral-type Benzodiazepine Receptor (PBR), TSPO (gene 706), sequence (P30536 whole entry, looked up): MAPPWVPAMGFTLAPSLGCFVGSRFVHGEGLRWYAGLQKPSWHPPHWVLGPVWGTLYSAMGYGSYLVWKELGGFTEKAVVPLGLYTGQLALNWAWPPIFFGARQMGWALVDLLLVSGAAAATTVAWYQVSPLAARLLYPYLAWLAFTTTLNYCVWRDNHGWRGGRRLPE
How it was run: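 Using human colon-derived membranes, this one-endpoint binding test reads radioligand loss by scintillation after 1 h. Screening started at 25 uM in duplicate, with positive and negative controls on every plate, and actives moved to dose series.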

[14] = tested on: Thyroperoxidase (TPO), gene 54314; assay: CCTE_Simmons_AUR_rTPO: CCTE's Amplex UltraRed Assay for Thyroperoxidase (TPO) Inhibition, Simmons Lab (AID 2283662);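 also: potency for loss of signal meaning inhibition of peroxidase activity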
How it was run: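 Endpoint is decreased Amplex UltraRed fluorescence after a 30-min, 37C reaction of rat thyroid microsomes with 300 uM H2O2. Eight test concentrations (5 nM–87.5 uM final) in 0.5% DMSO, three biological replicates each.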

[15] = CCTE_Simmons_CellTiterGLO_HEK293T: Viability Assessment in CCTE's Assays for Thyroperoxidase (TPO) Inhibition, Simmons Lab (AID 2283665);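 as to AC50: cells exposed to compound for 24 h before readout; actives reduce ATP signal below DMSO vehicle meaning cytotoxicity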
How it was run: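 ATP depletion measured in HEK293T cells after 24 h dosing (8 concentrations, 5 nM–87.5 uM final; DMSO 0.5%) using CellTiter-Glo luminescence; curves fit for loss of signal against DMSO baseline.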

[16] = target: Luciferin 4-monooxygenase (Photinus pyralis) (UniProt P08659); assay: CCTE_Simmons_QuantiLum_inhib_2: CCTE's Firefly Luciferase Inhibition Assay, Simmons Lab (AID 2283767);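 as to AC50: potency for inhibitors that lower luciferase luminescence relative to DMSO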
Luciferin 4-monooxygenase (Photinus pyralis), sequence (P08659 whole entry, looked up): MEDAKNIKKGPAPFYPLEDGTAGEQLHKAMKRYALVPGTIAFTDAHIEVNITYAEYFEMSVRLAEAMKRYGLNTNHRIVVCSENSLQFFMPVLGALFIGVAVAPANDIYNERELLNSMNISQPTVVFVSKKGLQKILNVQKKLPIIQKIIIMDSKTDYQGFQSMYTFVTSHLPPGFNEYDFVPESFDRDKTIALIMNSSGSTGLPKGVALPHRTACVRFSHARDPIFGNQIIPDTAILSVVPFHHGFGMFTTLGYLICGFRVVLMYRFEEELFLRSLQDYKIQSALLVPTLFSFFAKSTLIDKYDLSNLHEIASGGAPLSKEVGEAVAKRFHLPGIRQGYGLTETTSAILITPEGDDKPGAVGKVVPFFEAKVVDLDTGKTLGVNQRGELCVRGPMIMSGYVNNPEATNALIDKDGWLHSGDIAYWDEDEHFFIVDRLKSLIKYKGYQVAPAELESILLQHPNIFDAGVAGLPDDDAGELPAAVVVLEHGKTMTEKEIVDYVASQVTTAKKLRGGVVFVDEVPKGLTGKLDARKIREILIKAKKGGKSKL
How it was run: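 Eight-point titrations of each chemical, 5 nM–87.5 uM final in 0.5% DMSO, were run in three biological replicates against recombinant luciferase for 30 min at 37C. Bioluminescence signal loss, read on reagent injection, gave the inhibition endpoint.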

[17] = CCTE_Deisenroth_AIME_384WELL_CTox_Active: Cytotoxicity Assessment (CTOX) in CCTE's 384-well Estrogen Receptor Transactivation Assay with AIME metabolic competence (metabolism positive), Deisenroth Lab (AID 2284037);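 also: chemicals first conditioned 2 h by alginate-bound induced rat liver S9 before cells; activity means signal loss indicating cell death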
How it was run: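 VM7Luc4E2 breast cells received medium pre-incubated 2 h with chemical over alginate microspheres holding induced male Sprague Dawley rat liver S9; viability read 24 h later by protease-substrate fluorescence. Loss of signal, bidirectional fit, 0.002–200 uM.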

[18] = CCTE_Deisenroth_AIME_384WELL_CTox_Inactive: Cytotoxicity Assessment (CTOX) in CCTE's 384-well Estrogen Receptor Transactivation Assay without AIME metabolic competence (metabolism negative), Deisenroth Lab (AID 2284039);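 also: cell viability via live-cell protease substrate cleaved to fluorescent probe; cells exposed 24 h to medium preincubated 2 h with alginate-water beads without S9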
How it was run: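 Fluorescence from a live-cell protease substrate, read after 24 h in VM7Luc4E2 cells, indicated viability. Test medium came from a 2 h AIME step without hepatic S9 (alginate-water microspheres); concentrations spanned 0.002 - 200 uM, single technical replicate per run.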

[19] = target: Bile acid receptor (Homo sapiens) (UniProt Q96RI1); assay: OT_FXR_FXRSRC1_0480: Odyssey Thera (OT) 8-hour HEK293T Protein-Complementation Assay for Farnesoid X receptor/SRC-1 Co-activator (AID 2283383)
Bile acid receptor (Homo sapiens), sequence (Q96RI1 whole entry, looked up): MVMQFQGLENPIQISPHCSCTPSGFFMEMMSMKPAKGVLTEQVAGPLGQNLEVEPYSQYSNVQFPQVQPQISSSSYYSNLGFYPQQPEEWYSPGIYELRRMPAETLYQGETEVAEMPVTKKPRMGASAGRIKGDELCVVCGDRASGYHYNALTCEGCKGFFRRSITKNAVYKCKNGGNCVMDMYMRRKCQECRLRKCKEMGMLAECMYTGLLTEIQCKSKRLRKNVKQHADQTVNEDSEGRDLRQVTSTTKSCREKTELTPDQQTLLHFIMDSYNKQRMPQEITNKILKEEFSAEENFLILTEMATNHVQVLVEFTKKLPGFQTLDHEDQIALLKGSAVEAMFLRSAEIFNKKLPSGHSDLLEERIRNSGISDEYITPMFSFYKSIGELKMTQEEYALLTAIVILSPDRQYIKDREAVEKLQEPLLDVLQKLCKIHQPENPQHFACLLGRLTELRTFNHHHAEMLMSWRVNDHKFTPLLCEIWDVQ
How it was run: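 Readings were taken 8 h after dosing HEK293T cells in a split-reporter complementation format pairing FXR with SRC-1. Increased fluorescence relative to DMSO-treated wells defined activity.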

[20] = target: Bile acid receptor (Homo sapiens) (UniProt Q96RI1); assay: OT_FXR_FXRSRC1_1440: Odyssey Thera (OT) 24-hour HEK293T Protein-Complementation Assay for Farnesoid X receptor/SRC-1 Co-activator (AID 2283384)
How it was run: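 Single endpoint, analysed for increased fluorescence against DMSO controls. HEK293T cells carrying FXR and SRC-1 linked to complementary reporter halves were exposed to chemicals for 24 h before reading.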

Which outcome [1] does the source give for `O=[N+]([O-])C=Cc1ccccc1` here?
Its outcome is “inactive”.

What about the AC50 [2] of the same compound?
Its AC50 is 11.1 µM (active).

What about the AC50 [3] of the same compound?
Its AC50 is 12.3 µM (active).

And the AC50 [4]?
Its AC50 is 20 µM (active).

What about the outcome [5] of the same compound?
Its outcome is “inactive”.

What about the AC50 [6] of the same compound?
The AC50 was 13.2 µM (active).

With `CC=Cc1ccc2c(c1)OCO2` as the compound, how does the outcome [7] read?
The outcome was “inactive”.

With `ClC1=C(Cl)[C@]2(Cl)[C@@H]3[C@@H](Cl)[C@H](Cl)C[C@@H]3[C@@]1(Cl)C2(Cl)Cl` as the compound, how does the outcome [8] read?
Its outcome is “inactive”.

Which outcome [9] does the source give for `CC(=O)c1cc2c(cc1C)C(C)(C)C(C)CC2(C)C` (stereo not given) here?
The outcome was “inactive”.

For `C=C(Cl)Cl`, which outcome [10] is on record?
Its outcome is “inactive”.

And the outcome [11]?
The outcome was “inactive”.

And the outcome [12]?
Its outcome is “inactive”.

And the outcome [8]?
The outcome was “inactive”.

With `COC(=O)COc1ccc(Cl)cc1Cl` as the compound, how does the AC50 [13] read?
The AC50 was 14.9 µM (active).

With `O=c1c2ccccc2c(=O)c2c1cc(Cl)c1[nH]c3c([nH]c12)c(Cl)cc1c(=O)c2ccccc2c(=O)c13` as the compound, how does the outcome [2] read?
Its outcome is “inactive”.

And the outcome [3]?
Its outcome is “inactive”.

And the outcome [4]?
Its outcome is “inactive”.

And the outcome [5]?
The outcome was “inactive”.

And the outcome [6]?
The outcome was “inactive”.

Which AC50 [14] does the source give for `Nc1ccccc1` here?
Its AC50 is 0.759 µM (active).

What about the outcome [15] of the same compound?
The outcome was “inactive”.

What about the outcome [16] of the same compound?
The outcome was “inactive”.

And the outcome [17]?
Its outcome is “inactive”.

What about the outcome [18] of the same compound?
Its outcome is “inactive”.

With `N#CCCCCC#N` as the compound, how does the outcome [1] read?
The outcome was “inactive”.

And the outcome [19]?
The outcome was “inactive”.

And the outcome [20]?
The outcome was “inactive”.

What about the outcome [18] of the same compound?
The outcome was “inactive”.

Which outcome [9] does the source give for `CCCCCCCCCCCCCCCC[N+](C)(C)C` here?
The outcome was “inactive”.

And the AC50 [13]?
The AC50 was 12.3 µM (active).

And the AC50 [14]?
Its AC50 is 51.5 µM (active).

What about the AC50 [15] of the same compound?
The AC50 was 10.2 µM (active).

What about the AC50 [16] of the same compound?
The AC50 was 92.4 µM (active).

What about the outcome [17] of the same compound?
Its outcome is “inactive”.

And the AC50 [18]?
Its AC50 is 100 µM (active).

Which outcome [9] does the source give for `C=CC(=O)OCCO` here?
The outcome was “inactive”.

For `O=C1C(Cl)=C(Cl)C(=O)C(Cl)=C1Cl`, which outcome [10] is on record?
Its outcome is “inactive”.

And the outcome [8]?
Its outcome is “inactive”.

And the outcome [1]?
The outcome was “inactive”.

And the AC50 [13]?
Its AC50 is 34.4 µM (active).

What about the AC50 [2] of the same compound?
Its AC50 is 20.5 µM (active).

What about the AC50 [3] of the same compound?
The AC50 was 29.9 µM (active).

What about the AC50 [4] of the same compound?
Its AC50 is 29.6 µM (active).

And the outcome [5]?
Its outcome is “inactive”.

What about the AC50 [6] of the same compound?
The AC50 was 28 µM (active).

With `C=C(Cl)CCl` as the compound, how does the outcome [8] read?
The outcome was “inactive”.

For `CC(O)CN(CC(C)O)CC(C)O` (stereo not given), which outcome [20] is on record?
The outcome was “inactive”.

With `N#CCCCl` as the compound, how does the outcome [12] read?
The outcome was “inactive”.

Which results are given for `CC(=O)/C=C/c1ccccc1`?
outcome [1]: inactive; outcome [2]: inactive; outcome [3]: inactive; outcome [4]: inactive; outcome [5]: inactive; outcome [6]: inactive

For `c1cc(OCC2CO2)ccc1Cc1ccc(OCC2CO2)cc1` (stereo not given), which outcome [10] is on record?
Its outcome is “inactive”.

For `CCC(Br)(CC)C(=O)NC(N)=O`, which outcome [11] is on record?
Its outcome is “inactive”.

With `Nc1ccccc1C(=O)Oc1ccc2ccccc2c1` as the compound, how does the outcome [10] read?
Its outcome is “inactive”.

What does the source list for `CN(C)CCC#N`?
outcome [12]: inactive; outcome [8]: inactive

For `CCCCOP(=O)(O)OCCCC`, which outcome [10] is on record?
Its outcome is “inactive”.
